Screening results: PubChem BioAssay, The Scripps Research Institute Molecular Screening Center
Rows were chosen to be rich in hits. Some 2.4% of all compounds tested hit in one or more screens of this group.
CHRM1 PAM: human CHRM1 positive allosteric modulation | P11229 | activation, % at 3 µM | CHO-K1 hM1, Fluo-8 calcium fluorescence, ACh EC20; 0% = ACh EC20, 100% = maximal ACh | AID 588819 | 360,000 compounds, 0.088% hits; in the data active = activation above about 19%, passing the limit was not always enough
Target sequence (P11229 whole entry, looked up): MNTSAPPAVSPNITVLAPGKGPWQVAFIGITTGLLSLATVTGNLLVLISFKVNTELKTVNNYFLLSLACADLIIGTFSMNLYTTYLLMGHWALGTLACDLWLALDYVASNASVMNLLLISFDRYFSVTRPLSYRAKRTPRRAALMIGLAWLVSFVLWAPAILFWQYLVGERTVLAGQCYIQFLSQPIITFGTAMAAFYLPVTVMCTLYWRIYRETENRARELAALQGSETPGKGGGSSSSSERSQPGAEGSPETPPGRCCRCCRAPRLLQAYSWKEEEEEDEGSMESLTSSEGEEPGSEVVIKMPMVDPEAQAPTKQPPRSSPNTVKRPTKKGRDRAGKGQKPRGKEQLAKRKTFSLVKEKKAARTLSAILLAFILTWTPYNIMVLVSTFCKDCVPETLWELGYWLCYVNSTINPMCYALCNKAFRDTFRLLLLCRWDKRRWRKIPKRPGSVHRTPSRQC
M1 PAM parental: M1 PAM counterscreen hit in parental CHO-K1 cells. ATP EC20, Fluo-8 calcium fluorescence; 0% at ATP EC20, 100% at ATP max. activation, % at 3 µM. 360,000 compounds, 0.02% hits. AID 602247;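 active = activation above the run cutoff, the mean activation of all test compounds plus 3 SD, cut at about 40% in these data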;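 also: peak over basal fluorescence ratio in a 140 s read after ATP addition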
M1 ag: agonists of human M1 muscarinic receptor. P11229. CHO-K1 hM1, Fluo-8 calcium fluorescence, agonist mode; 0% DMSO, 100% acetylcholine EC100. activation, % at 3 µM. 360,000 compounds, 0.33% hits;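 active = activation above the run's mean compound activation plus 3 SD, cut at about 16% in these data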;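 also: peak over basal fluorescence ratio within a 140 s kinetic read after compound addition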
CHRM1 antagonist: human CHRM1 antagonism | inhibition, % at 3 µM | AID 588852 | 360,000 compounds, 1.3% hits | CHO-K1 hM1, Fluo-8 calcium fluorescence, ACh EC80 antagonist;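 active = percent inhibition above its own plate's cutoff, namely the mean of that plate's compound wells plus 3 SD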;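 also: peak over basal fluorescence ratio during 140 s after agonist addition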
CHO-K1 Ca ag: M1 agonist counterscreen hit in parental CHO-K1 cells; activation, % at 3 µM; AID 602248; 360,000 compounds, 0.48% hits; Fluo-8 calcium fluorescence; scaled to maximal ATP response, vehicle zero; in the data active = activation above about 15%;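 also: untransfected CHO-K1 host cells lacking M1 receptor as counterscreen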
CHO-K1 Ca antag: nonselective inhibitor or artifact in parental CHO-K1 cells; ATP-induced calcium, Fluo-8 fluorescence; inhibition, % at 3 µM; 360,000 compounds, 0.6% hits;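 active = inhibition above a per-plate cutoff, the plate's mean sample inhibition plus 3 SD, cut at about 24% in these data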
Large screens that a line does not name were inactive.

COc1ccc(CNC(=O)CCC(=O)n2ncc3cc(C)ccc32)cc1	CHO-K1 Ca antag 24
Cc1ccc(OCCOC(=O)c2cc(S(=O)(=O)N3CCCCC3)ccc2N2CCOCC2)cc1	CHRM1 antagonist 28
CCOC(=O)C1(C)CCCCCN1C(=O)/C=C/c1ccccc1 (configuration not stated)	none
O=C(Cc1ccsc1)N1CCN(S(=O)(=O)c2ccccc2F)CC1	none
Cc1ccc(OC(C)C(=O)Nc2ccc(S(=O)(=O)Nc3nccs3)cc2)cc1 (configuration not stated)	none
CN1CCS/C1=C/C=C1/SC(=S)N(Cc2ccccc2)C1=O	none
O=C(COC(=O)c1cc(S(=O)(=O)N2CCCCC2)ccc1N1CCOCC1)c1ccccc1	none
Cc1nccn1CC(O)Cn1c2ccccc2c2ccccc21 (configuration not stated)	CHRM1 antagonist 36
Cc1cc(CSc2ccccc2)ccc1NC(=O)c1ccc(C)c([N+](=O)[O-])c1	none
Cc1nc(C(=O)N2CCCC(C(=O)c3cccc(OC(C)C)c3)C2)cs1 (configuration not stated)	none
O=C1C(CCCNC(=S)NCc2ccccc2)NC(=S)N1Cc1ccccc1 (configuration not stated)	CHO-K1 Ca ag 19.1
CCOC(=O)c1c(NC(=O)C(C)N2CCN(C(=O)c3ccco3)CC2)sc2c1CCCC2 (configuration not stated)	M1 ag 20, CHRM1 antagonist 37
CCc1ccc(OCC(=O)Nc2ccc(-c3cc4ccccc4oc3=O)c(OC)c2)cc1	CHO-K1 Ca antag 26.2
O=C(Nc1ccncc1)c1cc2ccccc2cc1O	CHO-K1 Ca ag 16
CCCCc1cc2ccccc2c(OCCN(C)C)n1	CHRM1 antagonist 56
Cc1cc(C)nc(NN2C(=O)/C(=C/c3ccccc3)SC2=S)n1	none
Cc1ccc(C(=O)C(C)OC(=O)CN2C(=O)NC3(CCCC3)C2=O)cc1 (configuration not stated)	none
Cc1cc(C)c(S(=O)(=O)Cc2ccc(Cl)cc2)c(=O)[nH]1	none
Cc1cc(-c2ccc(C)c(S(=O)(=O)NCC3CCN(Cc4ccccc4F)CC3)c2)on1	CHRM1 antagonist 55
CCOC(=O)N1CCC(NC(=O)C2CCCN(Cc3nc(-c4ccc(CC)cc4)oc3C)C2)CC1 (configuration not stated)	CHO-K1 Ca antag 24
Cc1cc(C)nc(NS(=O)(=O)c2ccc(NC(=O)C3(c4ccc([N+](=O)[O-])cc4)CCCC3)cc2)n1	M1 ag 23.6
O=C1/C(=C\c2cc(Cl)c(O)c(Cl)c2)SC(=S)N1Cc1ccccc1	M1 ag 51, CHRM1 antagonist 54, CHO-K1 Ca ag 16
COc1ccc(NC(=O)C2CCN(S(C)(=O)=O)CC2)c(OC)c1	none
CC(C)(C)CC(C)(C)NCC(O)COc1ccc2c(c1)CCC2 (configuration not stated)	CHRM1 antagonist 49
CCOC(=O)c1nn(-c2ccc(F)cc2)c(=O)c2c(N)scc12	none
CN(C)c1ccc(/C=C/c2nc3ccccc3c(=O)n2-c2ccc(C(=O)O)cc2)cc1	M1 ag 69.7, CHRM1 antagonist 38.9, CHO-K1 Ca ag 16.8
CCCNS(=O)(=O)c1cccc(C(=O)OCc2cc(=O)oc3cc(OC)ccc23)c1	CHO-K1 Ca ag 16
Cc1ccc2c(c1)C(=O)C(=O)N2Cc1ccc(Cl)cc1	M1 ag 17
CCCCN(CCCC)c1ccc(C(=O)c2ccccc2C(=O)O)c(O)c1	M1 ag 36.7, CHO-K1 Ca ag 15.3
COCCNC(=O)C1(C)CCN(Cc2cccc(Oc3ccccc3)c2)C1 (configuration not stated)	none
CC(=O)c1ccc(OCCCN2CCCCC2)cc1	none
CCC1CC(=O)CCN1S(=O)(=O)c1ccc(C)cc1 (configuration not stated)	none
CC(NC(=O)C1CCN(C(=O)[C@@H]2Cc3ccccc3CN2)CC1)c1ccccc1 (some centres not stated)	none
COc1ccccc1C(=O)Nc1sc(C(=O)N2CCCC2)c(C)c1C#N	none
COc1ccc(NC(=O)C2Cc3c(-c4ccc5c(c4)OCO5)ccnc3O2)cc1OC (configuration not stated)	CHRM1 antagonist 33
Cc1cc(-c2ccccc2)nc(SCc2ccc(C(=O)O)cc2)n1	none
COc1ccc2[nH]c(C(=O)NCc3ccccc3)c(C)c2c1	none
Cc1cc2c(sc3ccccc32)c(C)n1	none
CC(=O)c1sc(N/N=C\c2ccc(Br)cc2)nc1C	none
COc1ccc(CCC(=O)OCC(=O)Nc2sccc2C(N)=O)cc1	CHRM1 antagonist 39, CHO-K1 Ca ag 16, CHO-K1 Ca antag 34
O=C(O)/C=C/C(=O)Nc1ccc(Oc2ccccc2)cc1	none
O=C(CCCc1nc2ccccc2s1)NCc1ccccc1	none
O=C(/C=C/c1cccc(Cl)c1)N1CCC(Cc2ccccc2)CC1	CHO-K1 Ca antag 25
O=C(Nc1ccc(Cl)cc1)c1ccc(OCC2CCCO2)cc1 (configuration not stated)	CHO-K1 Ca ag 26
N#Cc1ccccc1Sc1ccccc1C(=O)NCC(c1ccco1)N1CCCC1 (configuration not stated)	CHRM1 antagonist 36.8
COc1ccc(-c2nc(CS(=O)CC(=O)NCCCN3CCOCC3)c(C)o2)cc1OC (configuration not stated)	none
CCCNC(=O)c1cc(C2CCCCN2C(=O)c2cc(OC)c(C)c(OC)c2)on1 (configuration not stated)	CHO-K1 Ca antag 25
CCOC(=O)[C@@H]1[C@H]2COc3ccc(Br)cc3[C@H]2N2C(=O)N(c3cccc(Cl)c3)C(=O)[C@]12C	none
O=C(NCc1ccccc1)C1CCC(=O)N(CCCN2CCCC2=O)C1 (configuration not stated)	none
CN(C)CC/C=C1\c2ccccc2Sc2cc(F)c(Cl)cc21	CHRM1 antagonist 100
CC(C)Oc1cccc(C(=O)C2CCCN(Cc3cccn3-c3ccccn3)C2)c1 (configuration not stated)	CHRM1 antagonist 41
COc1ccc(OC)c(NC(=O)COC(=O)c2c3c(nc4ccccc24)CCCC3)c1	CHRM1 antagonist 38.5
Cc1onc(-c2c(F)cccc2Cl)c1C(=O)N1CCc2ccccc2C1	none
Cc1ccccc1CN1CCCC(C(=O)Nc2ccccc2Oc2cccnc2)C1 (configuration not stated)	none
COc1cccc(-n2c(SCC(=O)O)nnc2-c2cccnc2)c1	CHRM1 antagonist 23
